The assay deals with Voltage-dependent N-type calcium channel subunit alpha-1B (Homo sapiens) (UniProt Q00975). Briefly: inhibitors of Mint1-CaV2.2 protein interaction, biochemical, HTRF (AID 2073). The following applies: at 20 µM, stronger effect = higher value. In general terms: Time-resolved FRET reads energy transfer from a long-lived donor to a nearby acceptor.
Setting [1] is: measured here: average of repeat tests.

The campaign covered roughly 290,000 compounds. About 570 (0.2%) were called active. Not shown: some 1% with an inconclusive outcome. Rule as the data show it: active = inhibition mostly above about 51% (no sharp cut-off); inconclusive = no clear call, values can overlap the other calls; inactive = mostly below about 53%. For the sample, actives were picked, then their nearest neighbours and some compounds at random.

Chain of Voltage-dependent N-type calcium channel subunit alpha-1B (Homo sapiens) (Q00975 whole entry, looked up): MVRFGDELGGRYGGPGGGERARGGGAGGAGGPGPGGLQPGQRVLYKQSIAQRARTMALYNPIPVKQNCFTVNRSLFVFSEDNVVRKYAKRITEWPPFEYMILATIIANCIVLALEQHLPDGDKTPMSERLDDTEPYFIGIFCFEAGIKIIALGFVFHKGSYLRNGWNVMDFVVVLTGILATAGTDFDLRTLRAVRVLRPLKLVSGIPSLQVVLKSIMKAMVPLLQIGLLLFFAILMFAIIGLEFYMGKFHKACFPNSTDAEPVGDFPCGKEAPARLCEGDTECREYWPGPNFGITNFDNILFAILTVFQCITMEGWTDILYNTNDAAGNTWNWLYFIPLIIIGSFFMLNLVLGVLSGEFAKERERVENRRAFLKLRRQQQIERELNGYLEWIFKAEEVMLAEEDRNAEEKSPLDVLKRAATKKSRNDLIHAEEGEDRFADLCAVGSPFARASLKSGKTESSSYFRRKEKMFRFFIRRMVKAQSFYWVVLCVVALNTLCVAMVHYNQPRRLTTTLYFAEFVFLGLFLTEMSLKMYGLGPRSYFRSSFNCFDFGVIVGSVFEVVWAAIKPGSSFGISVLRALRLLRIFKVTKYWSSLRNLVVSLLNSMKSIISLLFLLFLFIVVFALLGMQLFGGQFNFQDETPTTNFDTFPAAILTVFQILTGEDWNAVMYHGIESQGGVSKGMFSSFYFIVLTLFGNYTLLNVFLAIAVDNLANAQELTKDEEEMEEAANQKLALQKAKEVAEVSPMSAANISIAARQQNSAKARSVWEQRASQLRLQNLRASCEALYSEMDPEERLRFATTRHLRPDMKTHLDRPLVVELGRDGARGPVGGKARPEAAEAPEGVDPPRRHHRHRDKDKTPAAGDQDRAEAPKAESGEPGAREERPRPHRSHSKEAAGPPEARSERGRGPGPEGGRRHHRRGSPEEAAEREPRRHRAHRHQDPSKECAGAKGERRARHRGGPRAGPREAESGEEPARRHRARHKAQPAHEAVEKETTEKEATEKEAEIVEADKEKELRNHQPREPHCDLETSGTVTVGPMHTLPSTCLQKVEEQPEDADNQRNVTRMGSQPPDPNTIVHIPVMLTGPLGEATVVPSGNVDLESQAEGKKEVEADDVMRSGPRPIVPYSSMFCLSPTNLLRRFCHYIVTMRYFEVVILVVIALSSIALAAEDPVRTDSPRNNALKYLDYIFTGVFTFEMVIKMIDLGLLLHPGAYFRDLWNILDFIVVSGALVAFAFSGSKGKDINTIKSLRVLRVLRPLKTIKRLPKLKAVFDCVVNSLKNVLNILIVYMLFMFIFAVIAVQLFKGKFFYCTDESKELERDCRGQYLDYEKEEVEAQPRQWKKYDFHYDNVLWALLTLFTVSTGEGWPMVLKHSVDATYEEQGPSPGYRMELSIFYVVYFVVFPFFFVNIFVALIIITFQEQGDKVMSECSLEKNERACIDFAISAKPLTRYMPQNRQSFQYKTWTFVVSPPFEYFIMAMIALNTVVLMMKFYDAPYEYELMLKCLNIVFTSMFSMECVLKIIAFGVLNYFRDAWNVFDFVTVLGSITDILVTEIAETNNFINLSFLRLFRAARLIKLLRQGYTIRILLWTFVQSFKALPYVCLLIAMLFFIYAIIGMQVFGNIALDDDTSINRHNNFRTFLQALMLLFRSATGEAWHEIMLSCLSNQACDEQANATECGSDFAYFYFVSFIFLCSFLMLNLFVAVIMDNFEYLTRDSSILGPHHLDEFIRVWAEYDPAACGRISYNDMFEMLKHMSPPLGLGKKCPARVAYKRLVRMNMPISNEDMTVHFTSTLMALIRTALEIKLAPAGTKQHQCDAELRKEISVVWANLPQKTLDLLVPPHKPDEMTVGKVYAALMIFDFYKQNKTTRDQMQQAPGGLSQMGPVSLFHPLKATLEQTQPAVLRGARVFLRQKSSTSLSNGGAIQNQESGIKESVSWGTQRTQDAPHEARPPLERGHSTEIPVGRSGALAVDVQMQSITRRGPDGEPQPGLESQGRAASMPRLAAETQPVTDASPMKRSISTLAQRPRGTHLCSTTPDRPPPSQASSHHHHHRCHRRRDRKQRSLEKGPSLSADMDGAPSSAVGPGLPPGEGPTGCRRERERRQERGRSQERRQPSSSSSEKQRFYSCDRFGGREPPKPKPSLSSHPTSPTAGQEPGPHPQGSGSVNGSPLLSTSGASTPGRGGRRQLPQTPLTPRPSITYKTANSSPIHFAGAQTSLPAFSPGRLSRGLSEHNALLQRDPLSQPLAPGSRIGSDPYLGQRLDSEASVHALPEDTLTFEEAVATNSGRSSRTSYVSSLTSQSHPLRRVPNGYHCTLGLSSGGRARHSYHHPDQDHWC

What is called inhibition is the drop in the measured response relative to a control, in per cent. Regarding `CN(C)C(=O)c1ccc(NC(=O)COc2ccc([N+](=O)[O-])cc2)cc1`, the inhibition is 5.1% (inactive). In the case of `CCOC(=O)C1CCN(C(=O)Nc2ccc3nc(-c4ccco4)c(-c4ccco4)nc3c2)CC1`, the inhibition was 83.1% (active). Still for that read-out and setting: next, `CCCCc1ccc(-c2csc(/C(C#N)=C/c3ccc(C)o3)n2)cc1`: 16.8% (inactive). The same measure, in the same setting: next, `CCOC(=O)CNC(=O)c1cc(-c2ccc3c(c2)OCCO3)oc1C`: 10.9% (inactive). Same read-out and setting: next, `CCNc1ccc(Br)cc(C(=O)/C=C/c2ccc(Cl)cc2Cl)c1=O`: 23.6% (inactive); `COc1cccc2nc3cc(C)c(C)cc3nc12`: 23.4% (inactive). For `COc1nc2ccccc2nc1OC`, the inhibition was -4.1% (inactive). `O=C(OC1CCCCC1)c1ccc2c(c1)C1C=CCC1C(C(=O)O)N2` (centres undefined): the inhibition is 74.8% (active).

Consider `O=[N+]([O-])c1ccc(O)c(C=Nc2cccc3ccccc23)c1`, for which the inhibition is -35.1% (inactive). Still for that read-out and setting: to `Cc1ccc([N+](=O)[O-])cc1N` belongs 0% (inactive); to `FC(F)(F)Oc1ccc(NC(=S)NCCCN2CCOCC2)cc1`, -16.9% (inactive); to `CCOC(=O)CCCCCN1C(=O)c2cccc3cccc(c23)C1=O`, -9.7% (inactive). Still for that read-out and setting: next, `O=C(NCC1CCCO1)/C(=C/c1ccccc1)NC(=O)c1ccccc1` (centres undefined): -11.4% (inactive); `COc1cc(OC)c(C2CC(=O)N3CN(c4ccccc4C)CSC3=C2C#N)cc1OC` (centres undefined): 73.1% (active); `O=C(CSc1nnc(-c2ccccc2O)o1)Oc1ccc(Br)cc1`: 3% (inactive). Same read-out and setting: to `CSc1nc(-c2ccco2)cc(-c2ccccc2)c1C#N` belongs 15.4% (inactive); to `Cc1ccc(/C=C/C(=O)NCC2COc3ccccc3O2)o1` (centres undefined), 72.5% (active).

For the compound `N#Cc1cnc(NOCc2ccc(Cl)cc2)nc1`, the inhibition is 9.4% (inactive). As for `Cc1cc(C)cc(C(N)=Nc2cccc(C#N)c2)c1`, the inhibition was 4.9% (inactive). `CC(=O)Nc1ccc2nsnc2c1`: the inhibition is 9% (inactive). The same measure, in the same setting: to `COc1ccc(CN(C(=O)c2cc(=O)c3cc(C)cc(C)c3o2)C2CCS(=O)(=O)C2)cc1` (centres undefined) belongs 0% (inactive). Still for that read-out and setting: to `Cc1ccc(N=CC=C2OC(C)(C)C(C)(C)O2)cc1` belongs 1.3% (inactive); to `O=C(Nn1cnnc1)c1csc2ccccc12`, -11.1% (inactive). Still for that read-out and setting: to `N#C/C(=C/c1ccc(N2CCOCC2)o1)c1ccc(Cl)cc1` belongs 51.9% (active); to `Cc1cc(-c2ccc(S(=O)(=O)N(C)Cc3ccccc3)cc2)on1`, 9% (inactive); to `COc1ccc(Br)cc1/C=c1\sc2nc(-c3ccco3)nn2c1=O`, 66.4% (active). With `O=C1NN(c2cccc(Br)c2)C(=O)/C1=C/c1ccc(-c2cc([N+](=O)[O-])ccc2O)o1`, the inhibition is 61.4% (active). With `COc1cccc(C2CC(=O)N3CN(c4ccccc4F)CSC3=C2C#N)c1` (centres undefined), the inhibition was 75.5% (inactive). Besides, the inhibition under setting [1] came to 31%. Regarding `COc1ccc(C2CC(=O)N3CN(c4ccccc4F)CSC3=C2C#N)cc1OC` (centres undefined), the inhibition is 79.9% (inactive). Also, under setting [1], the inhibition worked out at 38.6%. `CCOC(=O)c1c(NC(=O)COC)sc(C(C)=O)c1C`: the inhibition was 6.4% (inactive).

Take `OC1CNCc2cc3c(cc21)OCCO3` (centres undefined): the inhibition is -5.4% (inactive).

In the case of `COc1ccc(N=C2NC(=O)/C(=C/c3ccco3)S2)cc1`, the inhibition is -14.1% (inactive). Same read-out and setting: next, `CCCc1ccc(-c2cc(C(=O)N/N=C/c3ccc([N+](=O)[O-])o3)c3ccccc3n2)cc1`: 27.9% (inactive); `Cc1cc(C(=O)OCC(=O)Nc2cc(S(=O)(=O)N(C)C)ccc2C)c2ccccc2n1`: -2.8% (inactive); `Cc1cc(C)cc(Nc2nc(-c3ccc(S(=O)(=O)N4CCCC4)cc3)cs2)c1`: 67.2% (active). On to `CC(C)CNC(=O)CSc1nc(-c2cccs2)cc(C(F)(F)F)n1`, for which the inhibition is 16.7% (inactive). Take `Cc1ccc(N=C2NC(=O)/C(=C\c3ccco3)S2)cc1`: the inhibition is 58.4% (inactive). Moreover, the inhibition under setting [1] worked out at 6.9%.

`O=C(/C(=N/N=C/c1ccc(O)c(O)c1)c1ccccc1)c1ccccc1`: the inhibition is -21.8% (inactive). Same read-out and setting: next, `CCOC(=O)C1=C(C)NC(=O)NC1c1ccc(Cl)cc1Cl` (centres undefined): -3.7% (inactive); `O=C(O)C1Nc2c(Cl)cc(Cl)cc2C2C=CCC12` (centres undefined): 51.5% (active). Same read-out and setting: to `Cc1ccc2nc(NC(=O)CN3CCOCC3)sc2c1` belongs -0.6% (inactive). The same measure, in the same setting: to `O=C(Nc1ccc(C2=NCCN2)cc1)c1ccc(Cl)c(C(=O)Nc2ccc(C3=NCCN3)cc2)c1` belongs 36.8% (inactive); to `O=C(NCc1ccc(F)cc1)C1CCCN1C(=O)Nc1cccc(F)c1` (centres undefined), 8.7% (inactive). As to `Cc1ccc(-n2ncc3c2CCCC3NC(=O)CCc2c(C)noc2C)cc1C` (centres undefined), the inhibition is 16.6% (inactive). For `CCCC(=O)c1cc2cc(Cl)ccc2oc1=O`, the inhibition is -2.8% (inactive).

As for `COc1ccc(-c2nn(-c3ccccc3)cc2/C=C(\C#N)C(N)=O)cc1[N+](=O)[O-]`, the inhibition was 43.3% (inactive). Still for that read-out and setting: to `Nc1nc(N2CCN(c3ccccc3)CC2)n[nH]1` belongs -13.2% (inactive). In the case of `CC(=O)c1ccc(N2CCN(C(=O)c3nn(C)c4c3CS(=O)(=O)c3ccccc3-4)CC2)cc1`, the inhibition was 9% (inactive).

As to `COc1ccc(Nc2nc3[nH]c(=O)cc(O)c3s2)cc1`, the inhibition was 87.5% (inactive). In addition, under setting [1], the inhibition was 17.2%.

For the compound `COc1cc(OC)cc(-c2nnc(Nc3nc4c(F)cccc4s3)o2)c1`, the inhibition is 56.7% (active). The same measure, in the same setting: to `COc1ccc(-c2nnc(SCC(=O)NC(=O)NCc3ccco3)o2)cc1` belongs -1.1% (inactive); to `CCc1cccc(CC)c1NC(=O)c1cccc(N)c1`, 2.5% (inactive).

For `COc1ccccc1CC(=O)Nc1cc(OC)c(NC(=O)c2ccccc2)cc1OC`, the inhibition was -5.3% (inactive). Same read-out and setting: next, `CCC(C)(C)n1nnnc1C(c1ccc(Cl)cc1)N1CCN(C)CC1` (centres undefined): -3.8% (inactive); `O=C(CCN1C(=O)S/C(=C\c2ccccc2)C1=O)Nc1ccc(S(=O)(=O)Nc2nccs2)cc1`: -6.5% (inactive); `COc1ccc(NC(=S)Nc2cccc3cnccc23)cc1`: 77.7% (active).

`CC(NC(=O)c1cc(Br)ccc1Br)c1ccccc1` (centres undefined): the inhibition was 15.9% (inactive). Still for that read-out and setting: to `CN1CCN(c2ccccc2NC(=O)c2cccc(OCc3ccccc3)c2)CC1` belongs 19% (inactive); to `CC(C)(C)NC(=O)CN(C(=O)C1(C)CC(=O)N=C2C=CC=CN21)C1CCCC1` (centres undefined), 9.2% (inactive); to `O=C(/C=C\c1ccco1)Nc1nc(-c2ccccc2)cs1`, 0% (inactive). Same read-out and setting: to `CCCCc1ccc(-c2csc(/C(C#N)=C/c3ccco3)n2)cc1` belongs 49.9% (inactive).

Regarding `Cc1ccc(NC(=O)c2cc(N3C(=O)C=CC3=O)ccc2Cl)cc1C`, the inhibition is 59.1% (active). The same measure, in the same setting: next, `O=C(O)CCNS(=O)(=O)c1ccc(Oc2ccccc2)cc1`: -1.3% (inactive).

On to `CC(=O)Nc1ccc(/C=N/Nc2ccc(C(=O)c3c(C)cc4ccccn34)cc2[N+](=O)[O-])cc1`, for which the inhibition was 50.4% (inactive). Besides, the inhibition under setting [1] was found to be 29.6%.

On to `COCCCNC(=O)c1cccn2c(=O)c3cc4ccccc4cc3nc12`, for which the inhibition is -3.3% (inactive). With `O=C1c2ccccc2C(=O)N1c1cccc(-c2nc3ccccc3o2)c1`, the inhibition is 19.2% (inactive). As to `COCCOC(=O)c1c(C)n(C)c2ccc(OC(=O)c3ccccc3F)cc12`, the inhibition was -3.1% (inactive). In the case of `CCCOC(=O)/C(=C\C=C\c1ccccc1)NC(=O)c1ccccc1`, the inhibition is -6.3% (inactive). Take `O=[N+]([O-])c1ccc(-c2cnc3ccccc3n2)cc1`: the inhibition is 6.2% (inactive).

Turning to `COc1ccc(Br)cc1C1CC(=O)N2CN(C)CSC2=C1C#N` (centres undefined), the inhibition was 87.7% (inactive). Moreover, the inhibition under setting [1] was found to be 25.1%. In the case of `NC1=NC[C@@H](Cc2ccc(O)cc2)N1CCc1cccc(F)c1`, the inhibition was 16.7% (inactive). Still for that read-out and setting: to `NC(=O)c1sc(=S)n2c1[nH]c(=O)c1sccc12` belongs 51.8% (active); to `CCc1ccc2[nH]c(C(=O)Nc3ccc(Br)c(C)n3)cc2c1`, 5.3% (inactive). Consider `Cc1ccc(C(=O)N/N=C/c2c(O)ccc3ccccc23)cn1`, for which the inhibition was 14.1% (inactive). Same read-out and setting: to `Cc1ccc2c(c1C)NC(C(=O)O)C1CC=CC21` (centres undefined) belongs 42.8% (inactive). On to `Cc1cc(N2CCC(C(=O)NC3CCCCC3)CC2)nc(-c2ccccc2)n1`, for which the inhibition is -4% (inactive). On the same count and under the same terms, next, `O=C(/C(=N/N=C/c1ccc(O)c(O)c1O)c1ccccc1)c1ccccc1`: 66.2% (active); `CC1=CCC2C(=O)N(c3ccc(C)cc3)C(=O)C2C1` (centres undefined): 6.6% (inactive); `COC(=O)C1C(=O)NC(SC)=C(C#N)C1c1ccccc1F` (centres undefined): 8% (inactive). In the case of `O=C(NC1CCC(O)CC1)c1cc(-c2ccco2)nc2ccccc12` (centres undefined), the inhibition was 51.2% (active). For the same compound, the inhibition under setting [1] is 50.3%. `Cc1ccc(NC(=O)Cn2c(C)cc(C)c(C#N)c2=O)c(Cl)c1`: the inhibition was 2.7% (inactive). The same measure, in the same setting: next, `Cc1ccc(/C=C/c2nc3ccccc3[nH]2)o1`: 44.8% (inactive); `CCN=C1NN=C(c2cc(C)n(Cc3ccco3)c2C)CS1`: 57.5% (active). For `CCOCCn1c(=NC(=O)c2cc(Cl)sc2Cl)sc2cc(S(N)(=O)=O)ccc21`, the inhibition was 53.8% (active).

For `Oc1ccc(N=C/C=C/c2cccc(Br)c2)cc1-c1nc2ccccc2s1`, the inhibition is 66.6% (inactive). The inhibition under setting [1] was 5%.

Take `COc1ccc(S(=O)(=O)N(C)C2CCS(=O)(=O)C2)cc1OC` (centres undefined): the inhibition is 4.6% (inactive). On to `O=C(CSc1nnc(-c2ccccc2)o1)NC1CCS(=O)(=O)C1` (centres undefined), for which the inhibition is -2.1% (inactive). Still for that read-out and setting: to `Cc1ccsc1/C=N/NC(=O)CO` belongs 7.8% (inactive); to `Cc1ccccc1CN(c1ccc(C(=O)NCc2ccccn2)cc1)S(C)(=O)=O`, -3.2% (inactive). As to `CCCCn1c(O)c(/C=C/C=C/C=Nc2ccccc2)sc1=S`, the inhibition is 71.6% (active). Same read-out and setting: next, `CC1CN=C(Nc2cccc(S(=O)(=O)N(C)C)c2)S1` (centres undefined): -0.9% (inactive); `COC(=O)C1=C(C(=O)OC)[C@@H]2N(C)c3ccc(OC)cc3[C@@]23C[C@@H](C(=O)OC)N(C(=O)c2ccc(Br)cc2)C3=N1`: 6.3% (inactive); `Nc1cc(Cl)ccc1C(=O)OCC(=O)N1CCOCC1`: 7.5% (inactive).

Take `COc1cccc(NS(=O)(=O)c2ccc3c(c2)C2C=CCC2C(c2ccc(C(=O)O)cc2)N3)c1` (centres undefined): the inhibition was 56.4% (active). Further, under setting [1], the inhibition is 55%. For the compound `CC(=O)N1CCC(C(=O)N2CCN(S(=O)(=O)c3cccs3)CC2)CC1`, the inhibition is 0.1% (inactive).

Source of the values: PubChem BioAssay AID2073 (Sanford-Burnham Center for Chemical Genomics, 2009).
